Screening data deposited in PubChem BioAssay by National Center for Advancing Translational Sciences (NCATS).
A selection: hits, their analogues and other compounds. The true share with any hit is near 9.4%.
AMA1-RON2 inh – disrupts binding of P. falciparum AMA1 to RON2; AlphaScreen AMA1-biotinylated RON2 peptide binding; 0.2% of 360,000 active; Potency, µM (titrated, usually from 58.2 µM), actives largely listed as inhibitors; further: nearly all actives have a fitted effect of over 45% in size
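AMA1 (3D7) with his tag at 25 nM final met compounds first, then biotinylated RON2 peptide at 25 nM; detection used donor plus acceptor beads, 10 µg/mL apiece, read by AlphaScreen after 30 min at room temperature.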
Pf growth 96h – inhibits malaria parasite growth, 96 h | P. falciparum luciferase reporter growth, 96 h | Potency, µM (doses to about 28.7 µM), actives largely listed as inhibitors | 6.9% of 320,000 active
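Luminescence readout: decreased luciferase signal marks inhibited growth of reporter-expressing P. falciparum in infected red cells (2% hematocrit, 0.05% parasitemia final), exposed to compound two generations (96 h, 37 C, 5% CO2).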
Pf growth 48h – inhibits P. falciparum growth in the first generation, 48 h; 5.9% of 310,000 active; P. falciparum luciferase growth in erythrocytes, 48 h; AID 504832; Potency, µM (titrated, usually from 28.7 µM), actives largely listed as inhibitors
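Parasite viability was followed by luminescence of a genomically integrated firefly luciferase. Cultures held 0.1% parasitemia at 2% hematocrit (final), incubated under 5% CO2 at 37 C.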
SARS PLP yeast – blocks SARS-CoV papain-like protease in a yeast assay; S. cerevisiae expressing SARS-CoV PLpro, growth rescue; 0.19% of 330,000 active; Potency, µM (top dose mostly 32.9 µM), most hits filed as activators; AID 485353; calls by dose curve; further: nearly all actives have a fitted effect of over 55% in size
Large screens that a line does not name were inactive. Unless noted, the call rests on the fitted dose curve; in most records, active means well fitted curve in the direction sought with a large enough effect; inconclusive means small, poorly fitted or top-dose-only effect, or another doubt; inactive means no such curve, though single readings can be large; an effect the other way counts as inactive or inconclusive.

CC1(C)CC(=O)C=C(/C=C/c2ccccc2)C1	Pf growth 96h 2.1µM, Pf growth 48h inconclusive
CN(CC(=O)Nc1ccc(Cl)c(Cl)c1)C(=O)C1CCCC1	Pf growth 96h 5.2µM, Pf growth 48h inconclusive
CCC1C(=O)N(c2nc(C)cc(C)n2)N=C1C (stereo not given)	none (no result: Pf growth 48h)
CS(=O)(=O)c1ccc2nc(NC(=O)CCNC(=O)c3ccc([N+](=O)[O-])cc3)sc2c1	Pf growth 96h 0.74µM, Pf growth 48h inconclusive
CCOc1cc(/C=C2\N=C(SC(C)C(N)=O)N(c3ccc(OC(F)F)cc3)C2=O)ccc1O (stereo not given)	Pf growth 96h 1.17µM
Cc1noc(C)c1CSCC(=O)Nc1nc(-c2ccc(F)c(F)c2)cs1	Pf growth 96h inconclusive, Pf growth 48h 10µM
Cc1cc(C(=O)c2ccc(C(C)(C)C)cc2)c(NC(=O)CCl)s1	AMA1-RON2 inh inconclusive
O=C1C2C3C=CC(C3)C2C(=O)N1c1ccc2ccccc2n1 (stereo not given)	none
CN(C)CCCNc1ncnc2oc(-c3ccccc3)c(-c3ccccc3)c12	Pf growth 96h 13.1µM, Pf growth 48h 16.5µM
Cc1ccc(C(=O)COC(=O)CCc2nc3ccccc3[nH]c2=O)cc1C	Pf growth 96h 2.62µM
COc1ccc(N2C(=O)CC(N3CCN(c4nc5ccccc5s4)CC3)C2=O)cc1 (stereo not given)	Pf growth 96h 4.7µM
CCC(Oc1ccc(C)cc1)C(=O)Nc1ccc(S(=O)(=O)Nc2cc(C)on2)cc1 (stereo not given)	Pf growth 96h 8.28µM
CC(=O)c1cc(F)ccc1OCC(=O)N1CCN(c2ccc(F)cc2)CC1	Pf growth 48h 4.1µM
Cc1nn2c(N3CCN(C(=O)c4ccco4)CC3)cc(C(C)(C)C)nc2c1-c1ccc(Cl)cc1	Pf growth 96h inconclusive, Pf growth 48h inconclusive (no result: AMA1-RON2 inh)
CCCCOc1ccc(Cc2cnc(N)nc2N)cc1	Pf growth 96h inconclusive, Pf growth 48h inconclusive
O=C(CC(c1ccccc1)c1cc(Br)ccc1O)N1CCCCC1 (stereo not given)	Pf growth 96h inconclusive, Pf growth 48h 13µM
COc1cc2sc(C)nc2c2sccc12	none
COc1ccc(-c2cc3nc(C)cc(N4CCN(C(=O)c5ccco5)CC4)n3n2)cc1	none (no result: Pf growth 96h, Pf growth 48h, SARS PLP yeast)
CN(C)/C=C/C(=O)c1ccc(OCCN(C)c2ccccn2)cc1	none
COc1cc(C(=O)N2CCN(C(=O)c3ccccc3)CC2)cc(OC)c1OC	Pf growth 96h inconclusive
O=C(NCC(c1cccnc1)N1CCN(c2ccccc2)CC1)OCc1ccccc1 (stereo not given)	Pf growth 48h 7.38µM
COc1ccc(C2N(C(=O)CN3CCCC3)CCCN2S(=O)(=O)c2ccccc2)cc1 (stereo not given)	Pf growth 96h inconclusive, Pf growth 48h 5.22µM
CN(C)C1C(=O)C(C(N)=O)C(=O)C2(O)C(=O)C3C(=O)c4c(O)cccc4C(C)(O)C3C(O)C12 (stereo not given)	Pf growth 96h 3.01µM, Pf growth 48h 9.53µM (no result: AMA1-RON2 inh, SARS PLP yeast)
CC(NCc1cccs1)c1ccccc1 (stereo not given)	Pf growth 96h 11.7µM
O=C(CS(=O)(=O)c1cn(Cc2ccc(Cl)cc2)c2ccccc12)N1CCCC1	Pf growth 96h 8.3µM (no result: Pf growth 48h)
CCn1ncc(CNC(=O)CCCSc2nc(-c3ccco3)cc(C(F)(F)F)n2)c1C	Pf growth 96h inconclusive, Pf growth 48h 11.7µM
FC(F)(F)c1nc(-c2cccs2)ncc1-c1nnnn1-c1ccc(Cl)cc1	none (no result: Pf growth 48h)
Cc1cccc(NC(=O)COC(=O)c2cc(C)oc2C)c1	none
O=C(c1ccc2c(c1)OCO2)N1CCC2(CC1)Oc1ccc(F)cc1C(=O)C21CC(c2cccnc2)=NO1 (stereo not given)	Pf growth 96h inconclusive, Pf growth 48h inconclusive
CC(Cc1cccs1)NCc1ccccc1 (stereo not given)	none
O=C(O)CNS(=O)(=O)c1ccc2[nH]c(=O)c(=O)[nH]c2c1	none
Cc1ccc(CN(C(=O)c2ccccc2[N+](=O)[O-])C2CCS(=O)(=O)C2)o1 (stereo not given)	none
CCO/C=N/c1c(C#N)c2c(c(=S)n1C)COC(C)(C)C2	none
Cc1ccc(CN=C(Nc2ccccc2)NC2CCCCC2)cc1	Pf growth 96h inconclusive, Pf growth 48h 10µM
O=c1n(S(=O)(=O)c2cccc3cccnc23)c2ccccc2n1S(=O)(=O)c1cccc2cccnc12	Pf growth 96h 6.6µM (no result: Pf growth 48h)
COc1cc(C2OC(=O)c3c2ccc(OC)c3OC)ccc1O (stereo not given)	Pf growth 48h 7.4µM (no result: AMA1-RON2 inh)
O=C(NC1(C(=O)NC2CCCCC2)CCCCC1)c1ccccn1	Pf growth 96h inconclusive
O=C(Nc1cc(S(=O)(=O)N2CCOCC2)ccc1N1CCOCC1)c1ccccc1F	Pf growth 96h inconclusive, Pf growth 48h inconclusive
CCOC(=O)c1cc2sc(C)cc2n1CC(=O)N1CCc2ccccc21	Pf growth 96h inconclusive (no result: Pf growth 48h)
CCc1ccc(NC(=O)CCCN2C(=S)NC(C)(C)CC2C)cc1 (stereo not given)	Pf growth 96h 1.9µM, Pf growth 48h inconclusive
O=C1S/C(=C\c2ccccn2)C(=O)N1Cc1ccccc1F	Pf growth 96h inconclusive
CN(Cc1ccc(N(C)C)cc1)C(=O)c1cc2ccccc2o1	AMA1-RON2 inh 14µM
COc1ccc(OC)c(NC(=S)N2CCC(C(O)(c3ccccc3)c3ccccc3)CC2)c1	Pf growth 96h inconclusive, Pf growth 48h 9.3µM
Cc1ccc(N(CCC#N)C(=O)COC(=O)c2nc3nc(C)cc(C)n3n2)cc1	none
CCOCCCNC(=O)c1ccc2nc(-c3ccc(OC)c(OC)c3)c(-c3ccc(OC)c(OC)c3)nc2c1	Pf growth 48h 3.7µM
O=C(CS(=O)(=O)Cc1ccccc1)NCc1ccc2c(c1)OCO2	none
COc1ccc(S(=O)(=O)Nc2c(O)ccc3ccccc23)cc1OC	none (no result: Pf growth 96h, Pf growth 48h, SARS PLP yeast)
O=C(Nc1nnc(SCc2ccc(F)cc2)s1)c1ccco1	none (no result: Pf growth 96h)
Cc1cc(N2CCN(C(=O)c3ccco3)CC2)n2nc(-c3cccc(Cl)c3)cc2n1	Pf growth 48h 9.3µM
CCNc1ccc2noc3c2c1C(=O)c1ccccc1-3	AMA1-RON2 inh inconclusive, Pf growth 96h inconclusive
Cc1cc(C)n(/N=C/c2cccs2)c(=O)c1C#N	Pf growth 96h inconclusive
FC(F)(F)c1cccc(Cc2noc(CN3CCCC(CN4CCCC4)C3)n2)c1 (stereo not given)	Pf growth 96h 9.28µM, Pf growth 48h 2.62µM
O=C(c1ccc2c(c1)OCO2)N1CCC2(CC1)Oc1ccc(F)cc1C(=O)C21CC(c2ccccc2)=NO1 (stereo not given)	Pf growth 96h inconclusive, Pf growth 48h 13µM
O=C(CSc1nc2ccccc2o1)N1CCCC1	none (no result: Pf growth 48h)
COc1cccc(/C=C/C(=C2/C(=O)N(c3ccccc3)N=C2C)c2ccccc2)c1OC	Pf growth 96h inconclusive
